# High-throughput results deposited in PubChem by National Center for Advancing Translational Sciences (NCATS).
# TGFb SMAD3 inh – blocks TGF-b signaling | Potency, µM (titrated, usually from 46.1 µM), inactives show top-dose activity, negative = inhibition, usual class: inhibitors | hit rate 1.2% among 410,000 | HepG2 CAGA-GFP TGF-b/SMAD3 reporter, GFP fluorescence, 18 h; TGF-beta stimulated, 500 pg/mL final; further: potency means the concentration at half of the fitted maximal effect; on the % scale 0 is the no-effect control and ±100 the full control effect; nearly all actives have a fitted effect of over 65% in size
#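 Read-out: total well GFP (ex488/em500-530) summed from mean per-cell fluorescence. Cells: HEPG2 CAGA-GFP, 1% FBS DMEM, 18 h at 37 degrees C with 500 pg/mL final TGF-beta. Unstimulated wells served as the full-inhibition control; stimulated DMSO wells = 0%.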
# HepG2 viability – counter-screen for TGF-b inhibitors: cytotoxicity in HepG2 cells | HepG2 CAGA-GFP viability, ATP luminescence, 18 h | hit rate 0.76% among 410,000 | AID 588856 | Potency, µM (top dose mostly 46.1 µM), for the others: at the highest dose activity change, negative = cytotoxicity, hits mostly cytotoxic; further: potency means the concentration at half of the fitted maximal effect
#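 CellTiter-Glo luminescence gave cytotoxicity after 18 hours at 37 degrees C. The cells were HepG2 CAGA-GFP in 1% FBS DMEM, stimulated with 500 pg/mL TGF-beta after compound addition. %Activity was normalised to no-cell wells (complete cell-killing) and DMSO (no toxicity), and curves were fitted and classified.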
# IL-1B inflam inh – blocks inflammasome-driven IL-1 beta release. THP-1 LPS/ATP IL-1B secretion, AlphaLISA, 16 h; hits give low values. activity change, % at 57.5 µM. hit rate 4.7% among 360,000. AID 743279; in the data active means activity change below about -50%; inconclusive means mostly about -30% to -49%; further: on the % scale 0 is the no-effect control and ±100 the full control effect
#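 THP-1 cells pretreated 1 hr with compounds (up to 57.5 uM final), then stimulated with LPS (250 ng/mL final) plus ATP (1.25 mM final); secreted IL-1B measured by AlphaLISA after 16 hr, decreased signal indicating inhibition.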
# TDP1 cell CPT – growth inhibition of DT40 Tdp1-/-;hTDP1 cells with camptothecin (screen for TDP1 inhibitors) | chicken DT40 Tdp1-/-;hTDP1 cells + 20 nM CPT, ATP luminescence, 48 h | Potency, µM (top dose mostly 46.2 µM), inactives show at the top dose activity change, negative = growth inhibition, usual class: inhibitors | hit rate 12% among 420,000; further: potency means the concentration at half of the fitted maximal effect; on the % scale 0 is the no-effect control and ±100 the full control effect; nearly all actives have a fitted effect of over 55% in size
#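 Chicken DT40 Tdp1-/- cells complemented with human TDP1, 400 cells/well, exposed to compounds plus 20 nM camptothecin for at least 48 h at 37 C; viability read as ATP content by CellTiter-Glo luminescence.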
# ASM inhibitor – human S-ASM enzyme inhibition; Potency, µM (doses to about 57.5 µM), without a hit: at the top dose activity change, negative = inhibition, actives largely listed as inhibitors; placental ASM, HMU-PC fluorogenic substrate, 60 min; P17405; hit rate 0.006% among 340,000; AID 504937; further: potency means the concentration at half of the fitted maximal effect
# Target sequence (P17405 47-631 limits assumed): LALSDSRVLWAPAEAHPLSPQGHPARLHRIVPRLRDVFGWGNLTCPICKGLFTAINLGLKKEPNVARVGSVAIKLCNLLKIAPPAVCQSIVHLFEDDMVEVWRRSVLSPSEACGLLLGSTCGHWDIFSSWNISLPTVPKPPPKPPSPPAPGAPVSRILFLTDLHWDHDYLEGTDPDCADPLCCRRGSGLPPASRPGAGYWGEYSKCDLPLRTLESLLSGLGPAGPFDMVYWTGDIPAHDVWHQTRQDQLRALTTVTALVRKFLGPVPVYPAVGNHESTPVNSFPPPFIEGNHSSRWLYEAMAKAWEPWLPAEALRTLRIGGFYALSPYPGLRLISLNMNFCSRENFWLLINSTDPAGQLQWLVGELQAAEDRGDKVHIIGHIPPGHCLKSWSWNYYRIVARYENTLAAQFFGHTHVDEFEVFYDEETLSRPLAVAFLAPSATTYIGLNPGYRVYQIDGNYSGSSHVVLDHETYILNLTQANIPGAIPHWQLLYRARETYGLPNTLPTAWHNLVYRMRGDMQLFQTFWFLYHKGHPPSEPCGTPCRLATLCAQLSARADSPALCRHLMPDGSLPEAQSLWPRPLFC
#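 Fluorogenic HMU-PC substrate (9 uM final) is turned over by placental ASM in 60 min at 37 C after a 10 min compound preincubation. Reaction ended by alkaline stop (pH 10), with fluorescence read at 386/447 nm.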
# TDP1 cell noCPT – qHTS for Inhibitors of human tyrosyl-DNA phosphodiesterase 1 (TDP1): qHTS in cells in absence of CPT. DT40 Tdp1-/- hTDP1 cells, no CPT, ATP luminescence, 48 h. Potency, µM (series often up to 46.2 µM), without a hit: at the highest dose activity change, negative = growth inhibition, most hits filed as inhibitors. hit rate 15% among 420,000. AID 686978, 2013; further: potency means the concentration at half of the fitted maximal effect; on the % scale 0 is the no-effect control and ±100 the full control effect; nearly all actives have a fitted effect of over 55% in size
#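 Readout: luminescence from CellTiter-Glo after 30 min in the dark at RT. Cells: DT40 Tdp1-/- with stable hTDP1, 400/well. Exposure: compounds alone, ≥48 hr, 37 °C.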
# * = called active by the depositor; i = inactive; ? = inconclusive; . = not tested or not shown; ! = not active in a repeat. An excerpt weighted towards active compounds, which were near 19% of everything screened. Unless noted, the call rests on the fitted dose curve; in most records, active means well fitted curve in the direction sought with a large enough effect; inconclusive means small, poorly fitted or top-dose-only effect, or another doubt; inactive means no such curve, though single readings can be large; an effect the other way counts as inactive or inconclusive.
SMILES,TGFb SMAD3 inh,HepG2 viability,IL-1B inflam inh,TDP1 cell CPT,ASM inhibitor,TDP1 cell noCPT
O=c1[nH]cc(F)c(=O)n1C1OC(CO)C(O)C1O (configuration not stated),.,.,52,-12%,.,?
COc1ccc(CNC(=S)Nc2cc(C)cc(C)c2)cc1,-9%,-50%,-25,?,-3%,?
CCN(Cc1ccccc1)Cc1c(O)ccc2oc(C)c(C(=O)Nc3ccc(C)cc3C)c12,?,-46%,.,7.3µM*,.,7.3µM*
Cc1cccc(CN2CCC(n3nccc3NC(=O)CCCc3ccccc3)CC2)c1,-20%,-38%,?,?,.,21µM*
CN(CCOc1cccc2ccccc12)Cc1ccccc1,-18%,-1%,3,-2%,-2%,-4%
COc1ccc(S(=O)(=O)N(CCCN2CCCC2=O)Cc2cc3c(C)cc(C)cc3[nH]c2=O)cc1,1%,5%,-54*,?,5%,?
COC(=O)c1cc(-c2ccc(S(=O)(=O)N3CCCC3)cc2)c(C(F)(F)F)s1,9%,-30%,3,10%,-5%,?
Cc1cc2occ(CC(=O)N(C)CC(=O)Nc3ccccc3Br)c2cc1C,-9%,-25%,-17,-1%,-1%,?
Cc1ccc(NC(=O)c2cc3ccccc3o2)cc1S(=O)(=O)N(C)C,6%,-11%,-11,29µM*,-5%,?
COc1ccc(C(=O)OC(C)C(=O)Nc2cc(C(F)(F)F)ccc2Cl)c(OC)c1OC (configuration not stated),?,-11%,4,5.8µM*,2%,16µM*
O=C(Cn1ccc(=O)[nH]c1=O)NCCO,21%,4%,3,-2%,0%,-13%
Cc1ccc(-n2nnnc2SCc2ccc(C(=O)O)cc2)cc1C,1%,5%,46,-7%,5%,1%
CCN1C(=O)CC(SC2CC(=O)N(CC)C2=O)C1=O (configuration not stated),2%,-4%,-2,3.7µM*,3%,8.2µM*
Cc1ccc(S(=O)(=O)NC(=O)C2(C)CCN2C(=O)c2cccc(F)c2)nc1 (configuration not stated),-5%,9%,-18,1%,.,1%
CC(=O)c1cnn(-c2nc3c(C)cccc3s2)c1C,-3%,-17%,0,-12%,0%,?
CC(=O)N1CCN(S(=O)(=O)c2cccc(C(=O)OCC(=O)N3CC(=O)Nc4ccccc43)c2)CC1,-35%,-23%,24,8%,5%,-18%
CCCCC[C@H](C)N1C[C@@H](COCc2ccccc2)Oc2cc(N3CC[C@H](N(C)C)C3)ccc2S1(=O)=O,.,.,-50*,?,.,?
Cc1ccc(-n2c(=O)c3c(c4cc(C)ccc4n3C)n(CC(=O)NCc3ccccc3Cl)c2=O)cc1,-19%,-1%,.,7%,.,-5%
CCc1ccc(NC(=O)CSc2nc3ncccc3[nH]2)cc1,-26%,-28%,.,?,.,13µM*
Cc1cc(C)c2oc(C(=O)Nc3ccc(S(=O)(=O)N4CCCCC4)cc3)cc(=O)c2c1,16%,-4%,.,-15%,.,-15%
CS(=O)(=O)N1CCc2cc(S(=O)(=O)Nc3ccc4c(c3)OCCO4)ccc21,?,-26%,-22,12µM*,-3%,8.2µM*
Oc1ccccc1/C=N/Nc1ncc(Br)cn1,?,-36%,15,9.2µM*,1%,7.3µM*
COc1cccc(CN=c2c([N+](=O)[O-])nn(-c3ccccc3C)n2O)c1,-17%,-29%,9,23µM*,0%,?
Cc1ccc(C(=O)N/N=C/c2ccc(-c3cccc(C(F)(F)F)c3)o2)cn1,?,0%,3,2.9µM*,61%,2.6µM*
CCCCCCCCCC(=O)N[C@H](CN1CCOCC1)[C@H](O)c1ccccc1,-15%,-14%,-13,?,-13%,23µM*!
SMILES,TGFb SMAD3 inh,HepG2 viability,IL-1B inflam inh,TDP1 cell CPT,ASM inhibitor,TDP1 cell noCPT
CCC(C(=O)Nc1ccccc1OC)n1c(C(=O)OC)cc2ccsc21 (configuration not stated),?,-19%,-57*,21µM*,-10%,?
COc1ccc(Cl)cc1S(=O)(=O)Nc1noc2ccccc12,-5%,-5%,20,18%,2%,0%
Nc1nc2ccccc2n1C(=O)c1ccc(F)cc1,-5%,-35%,-9,?,1%,18µM*
Cc1cccc(C)c1-n1ncc(C(=O)NCc2ccc3c(c2)OCO3)c1C1CCN(C(=O)OC(C)(C)C)CC1,-6%,1%,.,?,.,15µM*
COc1cc(NC(=O)c2ccccc2[N+](=O)[O-])ccc1NC(=O)c1cc2ccccc2o1,?,-40%,?,16µM*,-10%,8.2µM*
O=C(CC(C(=O)c1ccccc1)c1ccccc1)c1ccccc1 (configuration not stated),6%,1%,?,?,-1%,21µM*
COc1ccc(C(=O)NC(=S)NNC(=O)c2ccc(C)cc2)cc1,-19%,-44%,32,?,3%,?
CCN1c2ccccc2-c2nc3ccccc3n2C1c1ccncc1 (configuration not stated),25%,1%,-8,?,234%,?
CCc1ccc(N2C(=O)Nc3ccc(Br)cc3C2(O)C(=O)NCCN(C)C)cc1 (configuration not stated),-1%,-20%,6,9%,3%,9%
O=C1CN(/N=C/c2ccc([N+](=O)[O-])o2)C(=O)N1,-3%,-25%,14,21µM*,-6%,16µM*
CCN(CC)c1nc(N)nc(NS(=O)(=O)c2ccc(Cl)cc2)n1,-2%,12%,5,-10%,2%,-16%
COc1cc(N(C)C)c(OC)cc1/C=C/c1ccnc2ccccc12,37%,-35%,.,10µM*,.,10µM*
COc1ccc(C(=O)Nc2ccc(OCC(F)(F)C(F)F)c(C(F)(F)F)c2)cc1OC,?,3%,-23,11µM*,?,11µM*
COc1ccccc1CC(=O)Nc1nc(-c2ccc(F)c(F)c2)cs1,?,-16%,?,?,-2%,?
Oc1ccccc1N=Cc1c(O)ccc2oc3c(c12)CCCC3,13µM*,-121%,26,?,1%,?
